Laboratory results published in PubChem BioAssay (EPA / NIEHS).
Some structures have more than one record in an assay (separate samples or runs), and their calls can disagree. Activity calls are given as the source filed them. Rule for the calls: active = hit-call score of the fitted dose curve at least 0.9, where 1 is the maximum; inactive = score below 0.9.

These molecules were tested on Interleukin 17F (IL17F), IL17F (gene 112744) (assay: BSK_BT_xIL17F: BioMAP Diversity Plus: BT Assay for Interleukin 17F (IL17F) Biomarker Activity (AID 2284243)). Conditions: primary human B cells with PBMC.
Summary of the method: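 Secreted IL-17F, read on LumineX xMAP beads, was taken as the endpoint. Cultures combined human B cells and peripheral blood mononuclear cells, sampled 24 hours after dosing, with DMSO serving as negative control.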

| SMILES | outcome | AC50 |
| --- | --- | --- |
| CC1OC1C1CCC2(C)OC2C1 (stereo unspecified) | inactive |  |
| N#[N+]c1ccc2c(S(=O)(=O)[O-])cccc2c1O | inactive |  |
| COc1ccc2nc(N)sc2c1 | inactive |  |
| CCCCCCCCCCCCCCCC[N+](C)(C)CC |  | 2.28 µM (active) |
| C#CC1(O)CC[C@H]2[C@@H]3CCC4=CCCC[C@@H]4[C@H]3CC[C@@]21C (stereo partly specified) |  | 28.6 µM (active) |
| O=C(Nc1ccccc1SSc1ccccc1NC(=O)c1ccccc1)c1ccccc1 |  | 9.15 µM (active) |
| CCOc1nc(F)cc2nc(S(=O)(=O)Nc3c(Cl)cccc3C(=O)OC)nn12 | inactive |  |
| O=Nc1ccc(O)cc1 | inactive |  |
| CCCCCCCCc1ccc(Nc2ccc(CCCCCCCC)cc2)cc1 | inactive |  |
| O=c1c2ccccc2oc2ccccc12 |  | 3.97 µM (active) |
| c1ccc2c(c1)ccc1ncccc12 |  | 20 µM (active) |
| C=CCOc1c(Br)cc(Br)cc1Br |  | 26.8 µM (active) |
| C=CCOCC(O)CCl (stereo unspecified) | inactive |  |
| CCO[Si](CCCN=C=O)(OCC)OCC | inactive |  |
| C/C=C\C/C=C/CCCCCCCCOC(C)=O |  | 25.5 µM (active) |
| c1ccc(-c2ccccn2)nc1 |  | 27.6 µM (active) |
| O=C(Cl)c1cc(C(=O)Cl)cc(C(=O)Cl)c1 |  | 29.5 µM (active) |
| c1ccc2c(c1)ccc1cc3c(ccc4ccccc43)cc12 | inactive |  |
| CCCCNc1ccc(NCCCC)c2c1C(=O)c1ccccc1C2=O | inactive |  |
| CCCCC(CC)COC(=O)c1ccccc1O (stereo unspecified) | inactive |  |
| CC(C)(c1cc(Br)c(OCCO)c(Br)c1)c1cc(Br)c(OCCO)c(Br)c1 |  | 23.8 µM (active) |
| CC(C)C(=O)C(C)C | inactive |  |
| CCCCC/C=C\C/C=C\CCCCCCCC(=O)OC |  | 25.2 µM (active) |
| C=CC(=O)OCC(Br)CBr (stereo unspecified) |  | 15.4 µM (active) |
| COCc1c(C(C)C)nc(C(C)C)c(/C=C/[C@@H](O)C[C@@H](O)CC(=O)O)c1-c1ccc(F)cc1 |  | 0.57 µM (active) |
| S=C(NC1CCCCC1)NC1CCCCC1 | inactive |  |
| C=CC=CC=CCCCCC |  | 7.28 µM (active) |

The molecules below were run on Actin alpha 1 (ACTA1), ACTA1 (gene 58) (assay: BSK_MyoF_ACTA1: BioMAP Diversity Plus: MyoF Assay for Actin alpha 1 (ACTA1) Biomarker Activity (AID 2284244)). Conditions: primary human lung fibroblasts.
Summary of the method: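 Human lung fibroblasts (MyoF system) dosed with test chemical for 24 h; α-SMA measured by ELISA. Gain of signal fitted relative to DMSO negative control as baseline.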

| SMILES | outcome | AC50 |
| --- | --- | --- |
| CC1OC1C1CCC2(C)OC2C1 (stereo unspecified) | inactive |  |
| N#[N+]c1ccc2c(S(=O)(=O)[O-])cccc2c1O | inactive |  |
| COc1ccc2nc(N)sc2c1 | inactive |  |
| CCCCCCCCCCCCCCCC[N+](C)(C)CC |  | 0.757 µM (active) |
| C#CC1(O)CC[C@H]2[C@@H]3CCC4=CCCC[C@@H]4[C@H]3CC[C@@]21C (stereo partly specified) |  | 32.2 µM (active) |
| O=C(Nc1ccccc1SSc1ccccc1NC(=O)c1ccccc1)c1ccccc1 | inactive |  |
| CCOc1nc(F)cc2nc(S(=O)(=O)Nc3c(Cl)cccc3C(=O)OC)nn12 | inactive |  |
| O=Nc1ccc(O)cc1 | inactive |  |
| CCCCCCCCc1ccc(Nc2ccc(CCCCCCCC)cc2)cc1 | inactive |  |
| O=c1c2ccccc2oc2ccccc12 | inactive |  |
| c1ccc2c(c1)ccc1ncccc12 | inactive |  |
| C=CCOc1c(Br)cc(Br)cc1Br |  | 24.4 µM (active) |
| C=CCOCC(O)CCl (stereo unspecified) | inactive |  |
| CCO[Si](CCCN=C=O)(OCC)OCC | inactive |  |
| C/C=C\C/C=C/CCCCCCCCOC(C)=O |  | 31.9 µM (active) |
| c1ccc(-c2ccccn2)nc1 | inactive |  |
| O=C(Cl)c1cc(C(=O)Cl)cc(C(=O)Cl)c1 |  | 35.1 µM (active) |
| c1ccc2c(c1)ccc1cc3c(ccc4ccccc43)cc12 | inactive |  |
| CCCCNc1ccc(NCCCC)c2c1C(=O)c1ccccc1C2=O | inactive |  |
| CCCCC(CC)COC(=O)c1ccccc1O (stereo unspecified) | inactive |  |
| CC(C)(c1cc(Br)c(OCCO)c(Br)c1)c1cc(Br)c(OCCO)c(Br)c1 |  | 10.7 µM (active) |
| CC(C)C(=O)C(C)C | inactive |  |
| CCCCC/C=C\C/C=C\CCCCCCCC(=O)OC |  | 29.4 µM (active) |
| C=CC(=O)OCC(Br)CBr (stereo unspecified) |  | 20 µM (active) |
| COCc1c(C(C)C)nc(C(C)C)c(/C=C/[C@@H](O)C[C@@H](O)CC(=O)O)c1-c1ccc(F)cc1 |  | 0.0484 µM (active) |
| S=C(NC1CCCCC1)NC1CCCCC1 | inactive |  |
| C=CC=CC=CCCCCC | inactive |  |

Each molecule was assayed on Interleukin 2 (IL2), IL2 (gene 3558) (assay: BSK_BT_xIL2: BioMAP Diversity Plus: BT Assay for Interleukin 2 (IL2) Biomarker Activity (AID 2284245)). Conditions: primary human B cells with PBMC.
Summary of the method: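 Human B cells co-cultured with PBMC, exposed to test chemical for 24 h. Secreted IL-2 quantified by Luminex xMAP bead immunoassay; activity fitted in the positive direction relative to DMSO vehicle baseline.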

| SMILES | outcome | AC50 |
| --- | --- | --- |
| CC1OC1C1CCC2(C)OC2C1 (stereo unspecified) | inactive |  |
| N#[N+]c1ccc2c(S(=O)(=O)[O-])cccc2c1O | inactive |  |
| COc1ccc2nc(N)sc2c1 | inactive |  |
| CCCCCCCCCCCCCCCC[N+](C)(C)CC |  | 1.26 µM (active) |
| C#CC1(O)CC[C@H]2[C@@H]3CCC4=CCCC[C@@H]4[C@H]3CC[C@@]21C (stereo partly specified) |  | 31.6 µM (active) |
| CCOc1nc(F)cc2nc(S(=O)(=O)Nc3c(Cl)cccc3C(=O)OC)nn12 | inactive |  |
| O=Nc1ccc(O)cc1 | inactive |  |
| CCCCCCCCc1ccc(Nc2ccc(CCCCCCCC)cc2)cc1 | inactive |  |
| O=c1c2ccccc2oc2ccccc12 | inactive |  |
| c1ccc2c(c1)ccc1ncccc12 | inactive |  |
| C=CCOc1c(Br)cc(Br)cc1Br | inactive |  |
| C=CCOCC(O)CCl (stereo unspecified) | inactive |  |
| CCO[Si](CCCN=C=O)(OCC)OCC | inactive |  |
| C/C=C\C/C=C/CCCCCCCCOC(C)=O |  | 31.6 µM (active) |
| c1ccc(-c2ccccn2)nc1 | inactive |  |
| O=C(Cl)c1cc(C(=O)Cl)cc(C(=O)Cl)c1 |  | 29.7 µM (active) |
| c1ccc2c(c1)ccc1cc3c(ccc4ccccc43)cc12 | inactive | 0.0436 µM (active) |
| CCCCNc1ccc(NCCCC)c2c1C(=O)c1ccccc1C2=O | inactive |  |
| CCCCC(CC)COC(=O)c1ccccc1O (stereo unspecified) | inactive |  |
| CC(C)(c1cc(Br)c(OCCO)c(Br)c1)c1cc(Br)c(OCCO)c(Br)c1 |  | 18.7 µM (active) |
| CC(C)C(=O)C(C)C | inactive |  |
| CCCCC/C=C\C/C=C\CCCCCCCC(=O)OC |  | 28.9 µM (active) |
| C=CC(=O)OCC(Br)CBr (stereo unspecified) |  | 24.5 µM (active) |
| COCc1c(C(C)C)nc(C(C)C)c(/C=C/[C@@H](O)C[C@@H](O)CC(=O)O)c1-c1ccc(F)cc1 |  | 0.58 µM (active) |
| S=C(NC1CCCCC1)NC1CCCCC1 |  | 27.6 µM (active) |
| C=CC=CC=CCCCCC | inactive |  |
